These results are taken from ChEMBL document CHEMBL2218924, “A broad activity screen in support of a chemogenomic map for kinase signalling research and drug discovery” (Biochem J, 2013).

In test [1] the target is Tyrosine-protein kinase SYK (Homo sapiens) (UniProt P43405). To be noted: at 10 µM.
Test [2] has as its target T1, Mitogen-activated protein kinase kinase kinase 7 (Homo sapiens) (UniProt O43318).
T1 sequence (whole entry): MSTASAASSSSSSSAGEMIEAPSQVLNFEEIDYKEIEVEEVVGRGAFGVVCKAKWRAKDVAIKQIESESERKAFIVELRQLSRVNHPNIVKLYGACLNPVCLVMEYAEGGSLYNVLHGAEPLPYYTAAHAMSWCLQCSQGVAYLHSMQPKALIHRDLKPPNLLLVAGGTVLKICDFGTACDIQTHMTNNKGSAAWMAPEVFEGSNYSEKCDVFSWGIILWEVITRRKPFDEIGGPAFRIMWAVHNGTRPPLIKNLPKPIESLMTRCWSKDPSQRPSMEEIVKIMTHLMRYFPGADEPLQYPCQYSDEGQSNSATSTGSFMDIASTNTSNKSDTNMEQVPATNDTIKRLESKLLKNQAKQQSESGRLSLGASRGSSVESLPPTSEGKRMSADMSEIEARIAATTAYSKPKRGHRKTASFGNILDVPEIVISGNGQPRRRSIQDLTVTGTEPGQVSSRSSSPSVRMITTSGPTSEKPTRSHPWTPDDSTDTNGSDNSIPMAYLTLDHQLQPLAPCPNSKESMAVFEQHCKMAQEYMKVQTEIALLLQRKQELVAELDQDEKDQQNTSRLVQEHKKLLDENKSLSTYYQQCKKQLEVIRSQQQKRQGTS
Conditions: at 1 µM.

Test [3] addresses T1, Mitogen-activated protein kinase kinase kinase 7 (Homo sapiens). To be noted: at 10 µM.
Test [4] deals with T2, Serine/threonine-protein kinase TAO1 (Homo sapiens) (UniProt Q7L7X3).
T2 sequence (whole entry): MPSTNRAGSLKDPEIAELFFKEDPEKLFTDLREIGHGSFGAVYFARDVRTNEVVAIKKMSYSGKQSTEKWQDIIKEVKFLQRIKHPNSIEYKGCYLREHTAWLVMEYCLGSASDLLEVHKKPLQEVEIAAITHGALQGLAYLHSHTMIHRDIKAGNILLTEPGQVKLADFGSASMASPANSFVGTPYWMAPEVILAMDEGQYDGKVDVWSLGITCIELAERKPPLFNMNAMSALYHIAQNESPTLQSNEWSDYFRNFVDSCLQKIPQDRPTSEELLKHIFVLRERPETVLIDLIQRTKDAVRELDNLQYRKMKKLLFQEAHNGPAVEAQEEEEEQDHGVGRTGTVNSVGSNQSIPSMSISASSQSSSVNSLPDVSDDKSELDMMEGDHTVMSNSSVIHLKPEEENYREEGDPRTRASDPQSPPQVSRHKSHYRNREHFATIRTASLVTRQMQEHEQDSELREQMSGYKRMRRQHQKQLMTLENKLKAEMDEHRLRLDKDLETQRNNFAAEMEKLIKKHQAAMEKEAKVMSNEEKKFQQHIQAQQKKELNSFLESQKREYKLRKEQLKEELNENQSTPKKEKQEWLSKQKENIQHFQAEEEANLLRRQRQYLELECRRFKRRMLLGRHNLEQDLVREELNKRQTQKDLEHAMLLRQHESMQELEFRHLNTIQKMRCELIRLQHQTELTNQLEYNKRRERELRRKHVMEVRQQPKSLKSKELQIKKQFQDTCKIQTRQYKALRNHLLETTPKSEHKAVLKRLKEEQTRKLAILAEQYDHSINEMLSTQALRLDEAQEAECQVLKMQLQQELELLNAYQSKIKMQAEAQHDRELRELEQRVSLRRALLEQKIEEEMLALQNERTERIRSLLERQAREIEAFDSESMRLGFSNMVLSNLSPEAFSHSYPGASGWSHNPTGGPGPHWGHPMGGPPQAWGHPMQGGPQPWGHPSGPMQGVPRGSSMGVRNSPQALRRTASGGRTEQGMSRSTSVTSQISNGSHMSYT
Conditions: at 1 µM.

For test [5], the target named is T2, Serine/threonine-protein kinase TAO1 (Homo sapiens). To be noted: at 10 µM.
In test [6] the target is T3, Serine/threonine-protein kinase TAO2 (Homo sapiens) (UniProt Q9UL54).
T3 sequence (whole entry): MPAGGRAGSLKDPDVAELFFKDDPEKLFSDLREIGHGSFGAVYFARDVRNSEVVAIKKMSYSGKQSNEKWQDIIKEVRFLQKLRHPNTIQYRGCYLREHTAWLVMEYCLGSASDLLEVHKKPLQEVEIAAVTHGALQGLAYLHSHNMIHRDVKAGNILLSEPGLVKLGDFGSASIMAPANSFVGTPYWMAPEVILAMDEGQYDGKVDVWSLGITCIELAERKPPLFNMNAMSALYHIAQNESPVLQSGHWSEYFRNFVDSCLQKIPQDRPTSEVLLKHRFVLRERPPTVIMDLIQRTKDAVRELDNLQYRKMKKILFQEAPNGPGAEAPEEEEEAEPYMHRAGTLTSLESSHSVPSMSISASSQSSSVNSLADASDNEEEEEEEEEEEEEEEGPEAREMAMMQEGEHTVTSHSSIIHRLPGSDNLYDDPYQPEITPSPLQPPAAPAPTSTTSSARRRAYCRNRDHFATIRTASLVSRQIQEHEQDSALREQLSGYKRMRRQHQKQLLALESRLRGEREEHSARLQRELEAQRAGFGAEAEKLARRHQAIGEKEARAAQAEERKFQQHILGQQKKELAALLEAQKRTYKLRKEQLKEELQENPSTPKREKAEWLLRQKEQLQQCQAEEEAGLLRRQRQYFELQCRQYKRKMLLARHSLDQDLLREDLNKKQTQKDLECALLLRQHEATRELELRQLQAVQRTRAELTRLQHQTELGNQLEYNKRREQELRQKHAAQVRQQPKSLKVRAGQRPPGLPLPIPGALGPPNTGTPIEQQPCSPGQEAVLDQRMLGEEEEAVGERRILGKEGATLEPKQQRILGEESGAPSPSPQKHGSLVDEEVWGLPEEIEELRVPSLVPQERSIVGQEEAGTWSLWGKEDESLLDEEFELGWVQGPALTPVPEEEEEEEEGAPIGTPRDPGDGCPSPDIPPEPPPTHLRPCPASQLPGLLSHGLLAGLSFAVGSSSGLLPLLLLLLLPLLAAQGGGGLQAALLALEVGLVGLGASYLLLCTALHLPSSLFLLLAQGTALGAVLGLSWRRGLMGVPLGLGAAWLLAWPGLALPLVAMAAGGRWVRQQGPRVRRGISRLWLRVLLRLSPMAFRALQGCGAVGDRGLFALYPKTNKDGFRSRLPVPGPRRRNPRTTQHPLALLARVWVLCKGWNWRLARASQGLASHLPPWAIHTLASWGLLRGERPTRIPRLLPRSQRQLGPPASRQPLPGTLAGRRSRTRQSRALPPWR
Conditions: at 1 µM.

Test [7] concerns the target T3, Serine/threonine-protein kinase TAO2 (Homo sapiens). Conditions: at 10 µM.
For test [8], the target named is T4, Serine/threonine-protein kinase TAO3 (Homo sapiens) (UniProt Q9H2K8).
T4 sequence (whole entry): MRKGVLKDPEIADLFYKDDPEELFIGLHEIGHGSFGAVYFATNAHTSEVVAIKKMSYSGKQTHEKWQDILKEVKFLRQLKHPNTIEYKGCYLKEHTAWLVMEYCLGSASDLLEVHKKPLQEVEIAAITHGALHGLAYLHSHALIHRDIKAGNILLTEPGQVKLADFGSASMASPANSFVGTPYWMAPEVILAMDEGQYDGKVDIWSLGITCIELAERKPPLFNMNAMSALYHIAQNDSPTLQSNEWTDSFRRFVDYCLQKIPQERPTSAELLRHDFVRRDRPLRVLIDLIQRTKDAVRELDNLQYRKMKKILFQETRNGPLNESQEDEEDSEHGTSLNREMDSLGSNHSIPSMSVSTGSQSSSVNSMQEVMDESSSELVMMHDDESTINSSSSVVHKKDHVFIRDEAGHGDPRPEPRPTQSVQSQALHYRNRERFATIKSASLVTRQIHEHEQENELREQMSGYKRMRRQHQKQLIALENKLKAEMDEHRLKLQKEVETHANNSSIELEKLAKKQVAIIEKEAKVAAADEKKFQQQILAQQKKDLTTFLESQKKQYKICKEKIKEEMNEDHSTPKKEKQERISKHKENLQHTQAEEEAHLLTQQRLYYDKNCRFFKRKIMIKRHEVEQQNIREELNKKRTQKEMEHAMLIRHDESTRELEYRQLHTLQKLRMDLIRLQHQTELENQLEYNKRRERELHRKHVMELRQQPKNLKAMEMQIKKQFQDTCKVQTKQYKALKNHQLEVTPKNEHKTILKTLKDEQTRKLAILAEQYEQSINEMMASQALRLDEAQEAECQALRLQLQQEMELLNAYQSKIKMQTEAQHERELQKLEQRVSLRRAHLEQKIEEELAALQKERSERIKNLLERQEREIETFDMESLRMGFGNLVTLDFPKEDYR
To be noted: at 1 µM.

For test [9], the target named is T4, Serine/threonine-protein kinase TAO3 (Homo sapiens). To be noted: at 10 µM.

For `COc1ccc(C(=O)Nc2sc3c(c2C(N)=O)CCCC3)cc1OC`, the residual activity came out at 89% in test [1]; 86% in test [2]; 86% in test [3]; 97% in [4]; 86% in [5]; 92% in test [6]. The residual activity is 83% in test [7], 91% in test [8] and 93% in test [9].
